Results filed as inconclusive are left out. A call without a number means that no potency is given here. Activity calls are given as the source filed them. The call rests on the fitted dose curve; in most records, active means well fitted cell-killing curve with a large enough effect in the repeat runs; inconclusive means weak or mixed curves; inactive means no such curve, though single readings can be large or run the other way.
Assay: qHTS assay to identify small molecule agonists of the peroxisome proliferator-activated receptor delta (PPARd) signaling pathway - cell viability counter screen (AID 743211); further: nearly all actives have a fitted effect of over 55% in size
Settings: PPARd-bla HEK293H viability, CellTiter-Glo luminescence, 17 h; series mostly up to 62.6 µM
Text: U.S. Tox21 Program National Center for Advancing Translational Sciences [NCATS] NIH Chemical Genomics Center [NCGC] U.S. Environmental Protection Agency [EPA] National Institutes of Environmental Health Sciences [NIEHS] National Toxicology Program [NTP] U.S. Food and Drug Administration [FDA] Tox21 Assay Overview: The peroxisome proliferator-activated receptors (PPARs) are lipid-activated transcription factors of the nuclear receptor superfamily with three distinct subtypes namely PPAR alpha, PPAR delta (PPARd) and PPAR gamma. All these subtypes heterodimerizes with Retinoid X receptor (RXR) and have different physiological functions. […] To identify the compounds that activate PPAR-delta signaling, GeneBLAzer PPAR delta UAS-bla HEK293H cell line (Invitrogen, Carlsbad, CA, USA) containing a beta-lactamase reporter gene under the control of an Upstream Activator Sequence (UAS) was used to screen the Tox21 compound library. The cytotoxicity of the Tox21 compound library against the PPARd-bla cell line was tested in parallel by measuring the cell viability using CellTiter-Glo assay (Promega, Madison, WI) in the same wells.
Tox21 Assay Protocol Summary: PPARd-bla cells were dispensed at 3000 cells/6uL/well in 1536-well black wall/clear bottom plates using a Multidrop Combi (Thermo Fisher Scientific, Waltham, MA) dispenser. After the assay plates were incubated at 37 C and 5% CO2 for 5 h, 23 nL of compounds dissolved in DMSO, positive controls or DMSO only was transferred to the assay plate by a Pintool station (Kalypsys, San Diego, CA). The assay plates were incubated at 37C for 17 h. After 1 uL of LiveBLAzerTM B/G FRET substrate was added using a Bioraptr Flying Reagent Dispenser (FRD) workstation (Beckman Coulter, Indianapolis, IN, USA), the plates were incubated at room temperature for 2 h, and fluorescence intensity was measured by an Envision plate reader (PerkinElmer, Shelton, CT). For cell viability readout that measures cytotoxicity, 3 ul/well of CellTiter-Glo reagent was added into the assay plates using a Bioraptr FRD. After 30 min incubation at room temperature, the luminescence intensity in the plates was measured using a ViewLux plate reader (PerkinElmer).

Row | SMILES | Potency
1 | COC(=O)C(C)(C)C | inactive
2 | CC1(C)CC(=O)CC(C)(C)N1 | inactive
3 | Nc1ncnc2c1ncn2[C@@H]1O[C@H](CO)[C@@H](O)[C@H]1O | inactive
4 | CC(C)CCCCCOC(=O)CS | inactive
5 | CCCCOC(=O)CC#N | inactive
6 | CC(=O)c1cccnc1 | inactive
7 | CC(C)(C)NCC(O)COc1ccc(NC(=O)NC2CCCCC2)cc1 (stereo not given) | inactive
8 | c1ccc(CCNc2nc(-c3ccccc3)cs2)cc1 | inactive
9 | CCOC(OCC)OCC | inactive
10 | c1ccc(-c2ccc(-c3ccccc3)cc2)cc1 | inactive
11 | Sc1nc(S)nc(S)n1 | inactive
12 | CCCOC(C)=O | inactive
13 | C=CCCC | inactive
14 | CC(O)C(C)O (stereo not given) | inactive
15 | C/C=C1\[C@H]2C=C(C)C[C@]1(N)c1ccc(=O)[nH]c1C2 | inactive
16 | CCC[Si](OC)(OC)OC | inactive
17 | OCCc1ccncc1 | inactive
18 | CCCCCCCCCCCCCCCCN | inactive
19 | CCCC(=O)OCCC(C)C | inactive
20 | Cc1c(Cl)cccc1Nc1ccccc1C(=O)O | inactive

Row | SMILES | Potency
21 | CCCc1nc(C)c2c(=O)[nH]c(-c3cc(S(=O)(=O)N4CCN(CC)CC4)ccc3OCC)nn12 | inactive
22 | O=c1[nH]nc(-c2ccc([N+](=O)[O-])o2)o1 | inactive
23 | O=C(O)CCc1nc2ccccc2[nH]1 | inactive
24 | Clc1ccccc1-c1nc(-c2ccncc2)no1 | inactive
25 | COc1ccnc2c1CCCCC2S(=O)c1nc2ccccc2[nH]1 (stereo not given) | inactive
26 | CC/C=C\CCO | inactive
27 | O=[N+]([O-])c1ccc(Cl)cc1Cl | inactive
28 | Cc1nc2sccn2c(=O)c1CCN1CCC(=C(c2ccc(F)cc2)c2ccc(F)cc2)CC1 | inactive
29 | Oc1ccc(Oc2ccccc2)cc1 | inactive
30 | COc1ccc(C(=O)Nc2ccccc2)cc1[N+](=O)[O-] | inactive
31 | NC(=O)c1ccccc1C(N)=O | inactive
32 | CCC(C)C1N=C(C)C(C)S1 (stereo not given) | inactive
33 | COC(=O)c1cc(Cl)ccc1[N+](=O)[O-] | inactive
34 | CC1(COc2ccc(CC3SC(=O)NC3=O)cc2)CCCCC1 (stereo not given) | inactive
35 | Cc1cc(SC2=C(O)C[C@@](CCc3ccc(N)cc3)(C(C)C)OC2=O)c(C(C)(C)C)cc1CO | inactive
36 | O=C(C1CCCCC1)N1CC(=O)N2CCCc3ccccc3C2C1 (stereo not given) | inactive
37 | C[C@H](N)C(=O)N[C@@H](C)C(=O)NC1[C@H]2CN(c3nc4c(cc3F)c(=O)c(C(=O)O)cn4-c3ccc(F)cc3F)C[C@@H]12 (stereo not given in full) | inactive
38 | O=C1c2ccccc2C(=O)C1c1ccc2cc(S(=O)(=O)O)cc(S(=O)(=O)O)c2n1 | inactive
39 | O=C1CCCN1CCO | inactive
40 | C[C@]12CCC(=O)C=C1[C@@H]1C[C@@H]1[C@H]1[C@@H]3[C@@H]4C[C@@H]4[C@@]4(CCC(=O)O4)[C@@]3(C)CC[C@@H]12 | inactive

Source: PubChem BioAssay (Tox21)
